Drawing on the OligoGym collection, this text covers sensor-assay potency score (higher = more potent) for 22 sequences.
Also: reference of the scale not given here.

The first test deals with ZMAT5. Put plainly: pooled miR-30 sensor sort-seq; sequence = guide strand. The following applies: shRNA.
For the sequence TCTCGCTCTGACATGTGGGAAA, the sensor-assay potency score (higher = more potent) was -1.37.

For the sequence TACTGGAAGACAGTGGTTCTGA, the sensor-assay potency score (higher = more potent) is 0.107.

For the sequence TTGGAGCCAAAGTCGCACTGGC, the sensor-assay potency score (higher = more potent) is -0.262. On to TGCATCTCGGAACATGTCGTAC, for which the sensor-assay potency score (higher = more potent) is -1.55. The same measure, in the same setting: next, TACCAGACCTTCTTGGCCTTGA: 0.178. The sequence ATCTCGGAACATGTCGTACCAG came in with a sensor-assay potency score (higher = more potent) of -1.24.

Sequence ATGTCGTACCAGACCTTCTTGG registered a sensor-assay potency score (higher = more potent) of -1.05. Turning to TCTGACATGTGGGAAAATCTGC, the sensor-assay potency score (higher = more potent) was -0.533. Still for that read-out and setting: the result for TTGTTCTGCTCATCCAGCAAGA reads -0.992. The same measure, in the same setting: next, TGTCGTACCAGACCTTCTTGGC: -0.415.

The target in the next test is ZMYM3. The description is as above. The following applies: shRNA.
In the case of TTACACAGGGTCTTGCACCAGA, the sensor-assay potency score (higher = more potent) is 0.022. Still for that read-out and setting: the result for TTGAGCTCAGCAGCTGAGCAGG reads -1.2; that for TAGAACTTGACAGGGCAGCGGA, -0.668; that for TACACTGGGATTAATGTCCAGA, -0.579.

For the sequence TTCTGTTTGACTTCCTTTGGAC, the sensor-assay potency score (higher = more potent) was 0.00295. For the sequence TTGACCACAGATCCCATCCTGC, the sensor-assay potency score (higher = more potent) is -0.277.

Sequence TTGGACTTCATCTCCACCTTGC gave a sensor-assay potency score (higher = more potent) of 0.519. Turning to TTGTCTGTGCTCTCCAAGGTAG, the sensor-assay potency score (higher = more potent) was -0.839. Still for that read-out and setting: next, TTGTTCAGTAGACACATCCTCA: 0.00931; TTGTACAGCAGCACACAGCCTT: -0.282; AAACAGGTCACAGTCTTCCAGG: -1.1. Same read-out and setting: the result for TTTGTGACACACTTGAGCGTAG reads 0.22.
